Assay outcomes: PubChem, several laboratories
Hits are enriched below; roughly 2.8% of the tested compounds scored in any of these assays.
LMP1 NFkB inh: inhibitors of Epstein-Barr LMP1-induced NF-kappaB reporter; 350,000 compounds, 0.69% hits; inhibition, % at 12.5 µM; LMP1-induced NF-kappaB luciferase reporter cells, luminescence; in the data active = inhibition above about 41%; inconclusive = no clear call, values can overlap the other calls
HIF-2a inh: HIF-2a inhibition; 786-0 RCC cells HIF-2a reporter, luciferase luminescence, overnight; inhibition, % at 18.8 µM; 360,000 compounds, 0.72% hits;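 active = inhibition of the luminescence signal of 40% or more relative to plate controls, in a single-dose primary screen at 18.75 µM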
MITF TRPM1 inh: MITF TRPM1 promoter inhibition in SK-MEL-5 cells; AID 488899; inhibition, % at 12.5 µM; 330,000 compounds, 0.83% hits; SK-MEL-5 TRPM1 promoter luciferase, 24 h;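 active = mean inhibition across replicates of 60% or more, whatever share of single replicates reaches that level; inconclusive = some that reach 60%, reason not given; inactive = mean inhibition across replicates below 60%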
PAX8 reporter: PAX8 transcriptional activity inhibition; inhibition, % at 12.6 µM; 360,000 compounds, 1.2% hits; RMG-I TPO-luciferase reporter, SteadyGlo, 24 h;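 active = mean replicate inhibition at least 60% with every replicate also reaching 60%; inconclusive = only one of the two criteria is met; inactive = mean below 60% and not all replicates reaching 60%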;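 also: luciferase light reporting Pax8 driven TPO promoter activity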
Shn3 3UTR inh: inhibitors of Schnurri-3 3'UTR reporter in osteoblasts. Clone20 osteoblast Shn3 3'UTR firefly luciferase, 24 h. AID 588674. 360,000 compounds, 0.52% hits. inhibition, % at 12.5 µM;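 active = mean inhibition of at least 75% with every replicate also reaching 75%; inconclusive = mean inhibition at least 75% but some replicate below; inactive = mean inhibition below 75%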
Peg3 prom inh: inhibitors of Peg3 promoter | HeLa PEG-Prom luciferase reporter, luminescence, overnight | inhibition, % at 20 µM | 360,000 compounds, 1.7% hits | AID 588405;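 active = inhibition of at least 50% at 20 µM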
A number is an active result; – = inactive; ? = inconclusive; · = no result given.

SMILES | LMP1 NFkB inh | HIF-2a inh | MITF TRPM1 inh | PAX8 reporter | Shn3 3UTR inh | Peg3 prom inh
CCOC(=O)c1c(N2C(=O)C3C4C=CC(O4)C3C2=O)sc2c1CCCC2 (centres undefined) | – | – | – | · | – | 51
COc1ccc(NC(=O)N(C)C[C@@H]2OCCCC[C@H](C)Oc3ccc(N(C)C)cc3C(=O)N([C@@H](C)CO)C[C@@H]2C)cc1 | · | · | · | – | · | ·
CC(C)C[C@H]1CN([C@@H](Cc2ccc(O)cc2)CN2CCC[C@@H]2CN2C(=S)NC[C@@H]2Cc2ccccc2)C(=S)N1CC1CCCCC1 | · | – | · | – | – | –
Fc1cccc(-c2ccc(C3[C@@H]4CN(Cc5cccnc5)C[C@H]3N4)cc2)c1 (some centres undefined) | · | · | · | – | · | ·
O=C(Oc1c(Cl)cc(Cl)c2cccnc12)c1cccc([N+](=O)[O-])c1 | ? | – | – | · | – | 54
CO[C@H](CN(C)C(=O)C1CC1)[C@H](C)CN(C(=O)Nc1ccc(C(F)(F)F)cc1)[C@H](C)CO | · | · | · | – | · | ·
Cc1cc(C(=O)N/N=C/c2ccc3c(c2)OCO3)c(C)n1-c1ccc(F)cc1 | – | – | – | – | – | –
C[C@@H]1CN([C@H](C)CO)C(=O)Cc2cc(NC(=O)Cc3cn(C)c4ccccc34)ccc2O[C@H]1CN(C)C(=O)Nc1ccc(C(F)(F)F)cc1 | · | · | · | – | · | ·
O=C(c1ccncc1)N1CCCCN2[C@@H](CO)[C@H](c3ccc(-c4ccccc4)cc3)[C@@H]2C1 | · | · | · | – | · | ·
CC(=O)c1ccc(NC(=S)Nc2cccc(S(=O)(=O)Nc3c(C)n(C)n(-c4ccccc4)c3=O)c2)cc1 | – | – | – | – | – | –
O=C(Nc1nc(-c2ccccn2)cs1)c1ccc(F)c(S(=O)(=O)N2CCOCC2)c1 | – | – | 67 | 84 | 94 | –
CC(NC(=O)CCOc1ccccc1)c1ccccc1 (centres undefined) | 74 | – | – | · | – | –
CCNC(=O)[C@@H]1[C@@H](CO)[C@@H]2Cn3c(ccc(C4=CCCCC4)c3=O)[C@@H]2N1Cc1ccc2c(c1)OCO2 | · | · | · | – | · | ·
CN(C)C(=O)c1cccc(-c2ccc([C@@H]3[C@@H](CO)N4C(=O)CNC[C@@H]34)cc2)c1 | · | · | · | – | · | ·
CCCN1C[C@@H](C)[C@@H](OC)CN(C)C(=O)c2cc(NC(=O)NC3CCCCC3)ccc2OC[C@@H]1C | · | · | · | – | · | ·
CN1C[C@H](O)COC[C@@H]2O[C@@H](CC(=O)NC3CCC3)CC[C@H]21 | · | · | · | – | · | ·
O=C(O)c1ccc(-c2ccc(-c3ccccc3)cc2)s1 | – | 70 | 81 | · | – | 85
C(=C\c1sc(Nc2ccccc2)n[n+]1-c1ccccc1)/c1ccccc1 | – | – | 79 | – | – | 101
CC(C)C[C@@H](CN1CCCC1CN1C(=S)NC[C@@H]1Cc1ccc(O)cc1)N1C[C@H](Cc2ccc(O)cc2)N(CC2CCCCC2)C1=S (some centres undefined) | – | – | – | – | – | 93
CC(=O)[C@H]1CC[C@H]2[C@@H]3C[C@H](C)C4=CC(=O)CC[C@]4(C)[C@H]3[C@@H](O)C[C@]12C | 57 | – | – | – | – | –
C[C@H](O)C#Cc1cnc2c(c1)C(=O)N([C@H](C)CO)C[C@@H](C)[C@@H](CN(C)Cc1ccc(-c3ccccc3)cc1)O2 | – | – | · | 65 | – | –
COc1ccc(CC(N)c2csc(Nc3cc(NCCCO)ncn3)n2)cc1 (centres undefined) | · | – | · | – | – | –
CCCNC(=O)N1CC2(C1)CN(C(=O)COC)[C@H](CO)c1[nH]c3cc(OC)ccc3c12 | · | · | · | 61 | · | ·
C[C@@H]1CCCCO[C@H](CN(C)C)[C@H](C)CN([C@@H](C)CO)C(=O)c2cc(NS(=O)(=O)c3ccc(Cl)cc3)ccc2O1 | · | · | · | 97 | · | ·
COc1ccc(CN(C)C[C@@H]2OCCCC[C@H](C)Oc3ccc(NC(=O)Cc4ccccc4)cc3C(=O)N([C@H](C)CO)C[C@@H]2C)cc1 | · | · | · | – | · | ·
SMILES | LMP1 NFkB inh | HIF-2a inh | MITF TRPM1 inh | PAX8 reporter | Shn3 3UTR inh | Peg3 prom inh
CCn1cc(C(=O)NCCCN2CCC(C)CC2)c(=O)c2cc(S(=O)(=O)N(C)C3CCCCC3)ccc21 | – | – | – | – | – | –
COC(=O)c1ccc(C(=O)OC)c(NC(=O)CN2CCN(c3ccccc3OC)CC2)c1 | – | – | – | · | – | 52
CCCC(=O)Nc1ccc2c(c1)C(=O)N(C)C[C@H](OC)[C@@H](C)CN(CCC(F)(F)F)[C@@H](C)CO2 | · | · | · | – | · | ·
CC(C)c1ccc(Oc2cccc3c2S(=O)(=O)N(C2CCCC2)CC(COCc2ccccc2)O3)cc1 (centres undefined) | – | – | – | – | 86 | –
CC(=NNC(=S)N1CC2CCC(CC2)C1)c1ccncn1 | – | – | 78 | – | 88 | 100
CC(=O)Nc1ccc(C=NNc2nnc(NN=Cc3ccc(NC(C)=O)cc3)c3ccccc23)cc1 | 45 | – | – | – | – | –
Cc1noc(C)c1NC(=O)N(C)C[C@H]1Oc2ccc(NS(=O)(=O)c3cccs3)cc2CC(=O)N([C@@H](C)CO)C[C@@H]1C | · | · | · | – | · | ·
O=C(C[C@@H]1C[C@H]2c3cc(NC(=O)c4cccnc4)ccc3O[C@H]2[C@H](CO)O1)NCc1cccc(F)c1 | · | · | · | – | · | ·
C=CCNc1nc2c(c(=O)n(C)c(=O)n2C)n1CCCCCC | – | – | – | · | 87.6 | –
COc1cc2nc(Nc3ccc(C)c(C)c3)nc(N)c2cc1OC | – | – | – | – | – | 56
CO[C@H]1CN(C)C(=O)c2cc(NC(=O)C3CCCC3)ccc2OC[C@@H](C)NC[C@@H]1C | · | · | · | – | · | ·
Cc1c(C(C)C)c(=O)n(-c2ccc(S(=O)(=O)NC3CCCCC3)cc2)n1C | – | – | – | – | 88 | –
CC(C)NC(=O)N(C)C[C@H]1Oc2ccc(NC(=O)CCC(F)(F)F)cc2C(=O)N([C@@H](C)CO)C[C@@H]1C | · | · | · | – | · | ·
C[C@@H]1CN([C@@H](C)CO)S(=O)(=O)c2ccc(/C=C/c3ccccc3)cc2O[C@H]1CN(C)C(=O)c1ccccc1 | · | · | · | 71 | · | ·
NC(CCc1ccccc1)c1csc(Nc2ccc(C(=O)c3ccccc3)cc2)n1 (centres undefined) | · | – | · | – | – | 88
C[C@@H]1CN([C@H](C)CO)C(=O)Cc2cc(NC(=O)NC3CCCCC3)ccc2O[C@@H]1CN(C)Cc1ccc(-c2ccccc2)cc1 | · | · | · | – | · | ·
Cc1ccc(-c2ccc([C@H]3[C@H](CO)N4CCCCN(S(=O)(=O)c5cccc(C)c5)C[C@@H]34)cc2)cc1 | · | · | · | 87 | · | ·
CC(C)NC(=O)N(C)C[C@@H]1OCCCC[C@H](C)Oc2ccc(N(C)C)cc2C(=O)N([C@@H](C)CO)C[C@H]1C | · | · | · | – | · | ·
CC(=O)N(Cc1ccc(F)cc1)C1=C(NCc2ccccc2)C(=O)c2ccccc2C1=O | 53.2 | 67.7 | 97.8 | · | – | 109.6
CC(C)C[C@H]1CNC(=S)N1C[C@H]1CCCN1C[C@H](CC(C)C)N1C[C@H](Cc2ccc(O)cc2)N(CCc2ccccc2)C1=S | · | – | · | – | – | 69
C[C@@H]1CN([C@H](C)CO)C(=O)c2cc(NC(=O)Nc3ccccc3)ccc2O[C@@H](C)CCCCO[C@H]1CN(C)C(=O)Nc1ccc(C(F)(F)F)cc1 | · | · | · | 84 | · | ·
OC[C@H]1[C@H](c2ccc(C#Cc3ccccc3F)cc2)[C@H]2CN(Cc3cncnc3)CCCCN21 | · | · | · | – | · | ·
COc1ccc(NC(=O)C2CCCN(S(=O)(=O)c3cccc4nonc34)C2)c(OC)c1 (centres undefined) | 63 | – | – | – | – | –
CCCNC(=O)[C@H]1[C@H](CO)[C@H]2Cn3c(ccc(-c4ccccc4F)c3=O)[C@@H]1N2S(C)(=O)=O | · | · | · | – | · | ·
COc1ccc(-c2ccc(N3C(c4cc(OC)cc(OC)c4)=Cc4ccc(OC)cc4C3CC(C)=O)cc2)cc1 (centres undefined) | · | – | · | 63 | · | ·
C[C@@H]1CN([C@H](C)CO)C(=O)Cc2cc(NC(=O)C3CC3)ccc2O[C@@H]1CN(C)C(=O)Nc1ccc(C(F)(F)F)cc1 | · | · | · | – | · | ·
